From PubChem BioAssay
Pf Dd2 inh: P. falciparum Dd2 growth inhibitors, primary screen, SYBR Green fluorescence, single dose replicates. activity change, % at 10 µM. AID 1159554, 2015. 2.3% of 94,000 active. 72 h; active compounds read low; in the data active means activity change below about -80%; inconclusive means no clear call, values can overlap the other calls
C diff growth: C. difficile growth inhibitors, primary screen, HTS | Clostridium difficile clinical isolate growth, OD600, 24 h; active compounds read low | growth activity, negative = inhibition, % at 16 µg/mL (by protocol) | 0.25% of 86,000 active | AID 1259249, 2017;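 active means mean growth activity at or below -80% and every replicate also at or below -80%; inconclusive means mean at or below -80% but some replicate above -80%; inactive means mean growth activity above -80%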;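 further: 0% = DMSO wells and -100% = levofloxacin 16 µg/mL wells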
T cruzi growth-1: T. cruzi intracellular proliferation inhibitors, primary screen, cell-based, beta-gal Tulahuen parasites, NIH3T3 host, luminescence | T. cruzi beta-gal in NIH3T3, GalScreen luminescence, 90 h | inhibition, % at 8.34 µM | 5.9% of 77,000 active;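 active means mean inhibition above about 93%, with at least 55% of replicates each passing it, limit read from the data, passing the limit was not always enough; inconclusive means only one of those two conditions holds; inactive means neither condition holds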
T cruzi growth-2: T. cruzi intracellular proliferation inhibitors, confirmation, cell-based, NIH3T3 host, beta-gal parasite, luminescence, cherry-pick; 72% of 5,600 active; shares compounds with T cruzi growth-1; T. cruzi beta-gal in NIH3T3, GalScreen luminescence, 90 h; inhibition, % at 8.35 µM;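 active means mean replicate inhibition above about 95% and at least 55% of replicates individually reaching it, limit read from the data; inconclusive means only one of the two criteria is met; inactive means neither criterion is met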
T cruzi growth-3: inhibitors of intracellular T. cruzi replication, confirmation, NIH3T3 host cells, beta-gal parasites, cherry-pick, set 2 | shares compounds with T cruzi growth-1 | T. cruzi beta-gal in NIH3T3, GalScreen luminescence, 90 h | inhibition, % at 2.09 µM | 21% of 5,600 active | AID 651740, 2012;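 active means mean inhibition above about 95%, with at least 55% of replicates also reaching it, limit read from the data; inconclusive means meets just one of the two conditions; inactive means meets neither condition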;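 further: plate controls were neutral control median for no effect and positive control median for full effect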
NIH3T3 tox: cytotoxicity in mouse NIH/3T3 fibroblasts, confirmation, cytotoxicity control for T. cruzi proliferation inhibitor project, cell-based, cherry-pick, single point. shares compounds with T cruzi growth-1. NIH/3T3 viability, CellTiter-Glo ATP luminescence, 90 h. cytotoxicity (signal decrease), % at 8.35 µM. 14% of 5,600 active. AID 651742, 2012;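 active means mean signal decrease across replicates above about 35% based on untreated-well scatter, with enough replicates individually passing, limit read from the data; inconclusive means no rule stated though some were filed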;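 further: 0% = median of neutral control wells and 100% = median of positive control wells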
NIH3T3 tox 2: NIH/3T3 fibroblast cytotoxicity, confirmation, cytotoxicity control, cell-based, cherry-pick, single point, set 2. shares compounds with T cruzi growth-1. NIH/3T3 viability, CellTiter-Glo ATP luminescence, 90 h. inhibition, % at 24.9 µM. 56% of 5,600 active;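 active means mean loss of cell viability signal at or above a set limit, and enough replicates individually reaching it; inconclusive means meets only the mean limit or only the replicate share; inactive means meets neither condition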;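 further: 0% = median of neutral control wells and 100% = median of positive control wells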
* = called active by the depositor; ? = inconclusive; . = not tested or not shown; ! = not confirmed by another sample. Only some compounds are listed: those with a hit (about 6.8% of all), similar ones and a draw of the others.

SMILES | Pf Dd2 inh | C diff growth | T cruzi growth-1 | T cruzi growth-2 | T cruzi growth-3 | NIH3T3 tox | NIH3T3 tox 2
O=C(C[C@@H]1C=C[C@H](NC(=O)Nc2ccc3c(c2)OCO3)[C@H](CO)O1)NCc1ccc2c(c1)OCO2 | 2 | 1 | 4 | . | . | . | .
C[C@@H]1CN([C@@H](C)CO)C(=O)Cc2cc(NC(=O)Cc3ccccc3)ccc2O[C@H]1CN(C)Cc1ccc(C(=O)Nc2ccccc2N)cc1 | -16 | 10 | . | . | . | . | .
COc1ccccc1CNC(=O)C[C@@H]1CC[C@@H]2[C@H](COC[C@H](O)CN2Cc2cccc(-c3ccncc3)c2)O1 | . | -16 | 117* | 83 | 73 | -12 | 55*
CC(C)NC(=O)NCC[C@H]1CC[C@@H](NC(=O)CN(C)C)[C@@H](CO)O1 | -4 | . | 24 | . | . | . | .
COc1ccccc1NC(=O)N[C@H]1CC[C@H](CCn2cc(-c3ccccc3)nn2)O[C@@H]1CO | -19 | -3 | 29 | . | . | . | .
C[C@H](CO)N1C[C@H](C)[C@H](CN(C)S(=O)(=O)c2ccccc2)Oc2ncc(/C=C/c3ccccc3)cc2C1=O | -49 | -6 | 113*! | ? | 78 | 13 | 71*
COc1ccc(C#Cc2ccc([C@H]3[C@H]4CN(S(=O)(=O)c5ccccc5)CCCCN4[C@H]3CO)cc2)cc1 | -46 | 2 | 107* | 111* | 99* | 3 | 52*
CO[C@H](CN(C)C(=O)Nc1ccc(C(F)(F)F)cc1)[C@H](C)CN(Cc1ccccc1Cl)[C@H](C)CO | -65 | . | 105* | 110* | 82 | 46* | 105*
C[C@@H]1CN([C@@H](C)CO)C(=O)Cc2cc(NC(=O)c3ccncc3)ccc2O[C@H]1CN(C)S(=O)(=O)c1cn(C)cn1 | 21 | 6 | 25 | . | . | . | .
O=C(Nc1ccccc1F)N1CCCCN2[C@H](C1)[C@@H](c1ccc(/C=C/c3ccccc3)cc1)[C@@H]2CO | 3 | 38 | 84 | . | . | . | .
COc1ccc(S(=O)(=O)Nc2ccc3c(c2)CC(=O)N([C@@H](C)CO)C[C@H](C)[C@@H](CN(C)C(=O)Nc2ccc(F)cc2)O3)cc1 | 7 | -9 | 4 | . | . | . | .
C[C@H]1CCCCO[C@@H](CN(C)C(=O)Nc2ccc(C(F)(F)F)cc2)[C@@H](C)CN([C@@H](C)CO)C(=O)c2cc(NC(=O)c3ccncc3)ccc2O1 | -83* | 9 | 108* | 109* | 67 | 18 | ?
CO[C@@H]1CN(C)C(=O)c2cc(NC(=O)C3CC3)ccc2OC[C@@H](C)N(Cc2cccc(F)c2)C[C@@H]1C | -59 | . | 63 | . | . | . | .
CN(C)C(=O)[C@H]1[C@H](CO)[C@H]2Cn3c(ccc(C4=CCCC4)c3=O)[C@H]2N1Cc1ccccn1 | 8 | 4 | 56 | . | . | . | .
COc1ccc(NC(=O)N2CCCCN3[C@H](C2)[C@H](c2ccc(C#CCC(C)C)cc2)[C@@H]3CO)cc1 | -43 | 3 | 118* | 92 | 61 | 14 | 100*
C[C@@H]1CCCCO[C@H](CN(C)Cc2ccccc2)[C@H](C)CN([C@H](C)CO)C(=O)c2cc(NC(=O)c3ccccc3)ccc2O1 | -59 | 10 | 77 | . | . | . | .
C[C@@H]1CN([C@@H](C)CO)C(=O)c2cc(NS(=O)(=O)c3ccc(F)cc3)ccc2O[C@H]1CN(C)Cc1ccc(Cl)c(Cl)c1 | 7 | 16 | ? | 105* | 53 | 30 | 104*
C[C@@H]1CCCCO[C@H](CN(C)C(=O)Nc2ccc(C(F)(F)F)cc2)[C@H](C)CN([C@@H](C)CO)C(=O)c2cc(NS(=O)(=O)c3ccc(F)cc3)ccc2O1 | -46 | 0 | 79 | . | . | . | .
CCCN1C[C@@H](C)[C@@H](OC)CN(C)C(=O)c2ccc(NC(=O)Nc3ccccc3F)cc2OC[C@@H]1C | -24 | . | -27 | . | . | . | .
COc1ccc2c3c([nH]c2c1)[C@@H](CO)N(C(=O)C1CCCC1)CC31CCN(Cc2nccs2)CC1 | -59 | -3 | . | . | . | . | .
CN(C)C(=O)c1ccc(-c2ccc([C@H]3[C@@H](CO)N4CCCCN(Cc5cccnc5)C[C@H]34)cc2)cc1 | -7 | 8 | ? | 104* | 91 | 3 | -7
CN(C)CC(=O)N1CCCCN2[C@H](CO)[C@@H](c3ccc(-c4cccnc4)cc3)[C@@H]2C1 | -39 | 7 | 101* | 40 | -5 | -17 | -12
COc1ccc2c3c([nH]c2c1)[C@@H](CO)N(S(C)(=O)=O)CC31CCN(Cc2ccccc2)CC1 | 28 | . | . | . | . | . | .
O=C1CN(S(=O)(=O)c2ccccc2)C[C@@H]2[C@H](c3ccc(C#CCc4ccccc4)cc3)[C@H](CO)N12 | -70 | 6 | . | . | . | . | .
C[C@H](CO)N1C[C@H](C)[C@H](CN(C)Cc2cccnc2)Oc2ncc(C#CCc3ccccc3)cc2C1=O | -56 | -6 | 71 | . | . | . | .
SMILES | Pf Dd2 inh | C diff growth | T cruzi growth-1 | T cruzi growth-2 | T cruzi growth-3 | NIH3T3 tox | NIH3T3 tox 2
C[C@@H]1CN([C@H](C)CO)C(=O)c2cc(NS(=O)(=O)c3ccc(Cl)cc3)ccc2O[C@@H](C)CCCCO[C@H]1CN(C)Cc1ccc(C(F)(F)F)cc1 | -12 | 39 | 94 | . | . | . | .
C[C@@H]1CCCCO[C@@H](CN(C)Cc2ccc3c(c2)OCO3)[C@H](C)CN([C@H](C)CO)C(=O)c2cc(NC(=O)Nc3ccc(F)cc3)ccc2O1 | -78 | 12 | ? | 97* | 100* | 24 | 104*
C/C=C/c1ccc([C@@H]2[C@H](CO)N3CCCCN(C(=O)Nc4ccccc4F)C[C@@H]23)cc1 | -65 | 6 | 63 | . | . | . | .
CCN1[C@@H]2Cn3c(ccc(/C=C/c4ccccc4)c3=O)[C@H]1[C@@H](C(=O)N1CCOCC1)[C@@H]2CO | -33 | 5 | 26 | . | . | . | .
C[C@H]1CCCCO[C@H](CN(C)C(=O)Nc2ccccc2)[C@@H](C)CN([C@@H](C)CO)C(=O)c2cc(NC(=O)Nc3ccccc3)ccc2O1 | -48 | -5 | 98* | 109* | 20 | 16 | 12
COc1ccc2c3c([nH]c2c1)[C@H](CO)N(Cc1cc(F)ccc1F)CC31CN(C(=O)CN(C)C)C1 | ? | -3 | . | . | . | . | .
